Among all 39,000 compounds or so, about 3,300 (8.5%) were called active. For the sample, actives were picked, then their nearest neighbours and some compounds at random.
system: HepG2; assay: cytotoxicity call (relative viability < 0.9); conditions: 10 µM

SMILES | cytotoxicity call
N=C(C[n+]1ccccc1)NO | active
C[C@H](CO)N1C[C@H](C)[C@@H](CN(C)C(=O)Nc2ccc(F)cc2)Oc2ccc(NC(=O)Nc3ccc(C(F)(F)F)cc3)cc2CC1=O | active
Cc1ccccc1S(=O)(=O)N1C[C@H](O)COC[C@@H]2O[C@@H](CC(=O)N3CCOCC3)CC[C@H]21 | inactive
CCCN(CCC)C(=O)C(CCC(=O)O)NC(=O)c1ccccc1 (stereo not drawn) | inactive
Cc1ccc(S(=O)(=O)Nc2ccc3c(c2)C(=O)N([C@@H](C)CO)C[C@H](C)[C@@H](CN(C)C(=O)C2CCCCC2)OCCCC[C@H](C)O3)cc1 | inactive
CCC(=O)N1CCC[C@H](C(=O)O)C1 | inactive
O=c1[nH]cc(Nc2ccccc2)c(=O)[nH]1 | inactive
C[C@H](CO)N1C[C@H](C)[C@@H](CN(C)Cc2ccc(Cl)c(Cl)c2)Oc2ccc(NC(=O)Nc3ccc(C(F)(F)F)cc3)cc2C1=O | active
C[C@@H]1CCCCO[C@@H](CN(C)C(=O)Cc2ccccc2)[C@@H](C)CN([C@H](C)CO)C(=O)c2cc(NC(=O)Nc3ccc(F)cc3)ccc2O1 | inactive
COc1ccc(S(=O)(=O)N(C)C[C@@H]2Oc3ccc(N(C)C)cc3C(=O)N([C@H](C)CO)C[C@H]2C)cc1 | inactive
C[C@H]1CN([C@@H](C)CO)C(=O)CCCn2cc(nn2)CO[C@@H]1CN(C)C(=O)Nc1cccc(Oc2ccccn2)c1 | inactive
Cc1ccc(S(=O)(=O)Nc2ccc3c(c2)C(=O)N([C@@H](C)CO)C[C@@H](C)[C@H](CN(C)C(=O)C2CCCCC2)OCCCC[C@@H](C)O3)cc1 | inactive
CC1=C(C)C(=O)C(C(CCCCCC(=O)O)c2ccccc2)=C(C)C1=O (stereo not drawn) | inactive
C[C@H]1CN([C@@H](C)CO)C(=O)c2cc(NS(=O)(=O)c3ccc(F)cc3)ccc2O[C@H]1CN(C)Cc1ccc(-c2ccccc2)cc1 | inactive
COCC#Cc1ccc([C@@H]2[C@@H](CO)N3C(=O)CN(C(=O)C4CCOCC4)C[C@H]23)cc1 | inactive
C[C@@H]1CN([C@@H](C)CO)C(=O)c2c(c3ccccc3n2C)-c2ccccc2CO[C@H]1CN(C)S(=O)(=O)c1ccc(C(F)(F)F)cc1 | inactive
C[C@@H]1CN([C@@H](C)CO)C(=O)c2cc(NC(=O)CCCN(C)C)ccc2O[C@@H](C)CCCCO[C@H]1CN(C)Cc1ccc(C(F)(F)F)cc1 | inactive
COC(=O)C=CC(=O)OC | active
C[C@@H]1CN([C@@H](C)CO)C(=O)Cc2cc(NS(=O)(=O)c3ccc(Cl)cc3)ccc2O[C@H]1CN(C)Cc1ccc(-c2ccccc2)cc1 | active
C[C@@H]1CN([C@@H](C)CO)C(=O)c2cccc(NS(C)(=O)=O)c2O[C@@H]1CN(C)C(=O)Nc1ccc(C(F)(F)F)cc1 | inactive
C[C@@H]1CN([C@@H](C)CO)C(=O)c2cccc(NS(C)(=O)=O)c2O[C@@H]1CN(C)Cc1ccc(C(F)(F)F)cc1 | inactive
C[C@@H]1CN([C@H](C)CO)C(=O)c2cccc(NS(=O)(=O)c3ccc(F)cc3)c2O[C@H]1CN(C)S(=O)(=O)c1cn(C)cn1 | inactive
CCCCc1oc2ccccc2c1C(=O)c1cc(I)c(OCCN(CC)CC)c(I)c1.Cl | active

SMILES | cytotoxicity call
C[C@@H]1CN([C@@H](C)CO)C(=O)c2cc(NC(=O)Nc3ccccc3)ccc2O[C@H]1CN(C)Cc1ccc(Oc2ccccc2)cc1 | active
Cc1noc(C)c1NC(=O)Nc1ccc2c(c1)CC(=O)N([C@@H](C)CO)C[C@H](C)[C@@H](CN(C)Cc1ccc(Oc3ccccc3)cc1)O2 | inactive
CCC[C@@H](O)C#Cc1cnc2c(c1)C(=O)N([C@H](C)CO)C[C@H](C)[C@H](CN(C)S(=O)(=O)c1cccs1)O2 | inactive
CC(C)NCCCn1c(Sc2cc3c(cc2I)OCO3)nc2c(N)ncnc21 | active
Cc1ccc2nc(-c3ccco3)[nH]c2c1 | inactive
Cc1ccc(S(=O)(=O)Nc2ccc3c(c2)CC(=O)N([C@@H](C)CO)C[C@H](C)[C@@H](CN(C)Cc2ccc(Oc4ccccc4)cc2)O3)cc1 | active
C=CC1=C(C)c2cc3[nH]c(cc4nc(cc5[nH]c(cc1n2)c(C)c5CCC(=O)O)C(CCC(=O)O)=C4C)c(C)c3C=C | active
COc1ccccc1NC(=O)N(C)C[C@@H]1Oc2ncc(C#CCN(C)C)cc2C(=O)N([C@@H](C)CO)C[C@H]1C | active
O=C(CCCCCNC(=O)OC[C@H]1C(=O)O[C@@H](Cc2ccccc2)[C@H]2[C@H]3C(=CC(=O)[C@@H]3C3CC3)CN21)NO | inactive
Cc1ccc(C(=O)Nc2cccc(C(F)(F)F)c2)cc1Nc1nc(-c2cccnc2)nc2c1cnn2C | active
C[C@H]1CN([C@@H](C)CO)C(=O)Cc2cc(NS(=O)(=O)c3cccs3)ccc2O[C@H]1CN(C)Cc1ccncc1 | inactive
NCc1ccc(Br)s1 | inactive
Cc1noc(C)c1NC(=O)N(C)C[C@@H]1Oc2c(NC(=O)C3CC3)cccc2C(=O)N([C@H](C)CO)C[C@H]1C | inactive
COc1ccccc1C#Cc1cnc2c(c1)C(=O)N([C@H](C)CO)C[C@@H](C)[C@H](CN(C)C(=O)CC1CC1)O2 | inactive
CS(=O)(=O)NC[C@@]12COC[C@H]1CN(C(=O)c1cnccn1)C2 | inactive
Cc1cn2c3c(=O)n(C)c(=O)n(C)c3nc2n1CCN1CCOCC1 | inactive
COc1ccc(S(=O)(=O)N(C)C[C@@H]2Oc3c(NC(=O)Nc4cccc5ccccc45)cccc3C(=O)N([C@@H](C)CO)C[C@H]2C)c(OC)c1 | active
Cc1cc(C)c(-c2ccc(NC(=O)[C@H](Cc3ccc(C(=O)NCCS(=O)(=O)O)cc3)c3ccc(-c4ccc(C(C)(C)C)cc4)cc3)cc2)c(C)c1 | active
C[C@H]1CNC(=O)[C@@H](CC(=O)N(CCOC(=O)NCCCCCC(=O)NO)Cc2ccccc2)C/C=C/CC[C@H](NC(=O)OC(C)(C)C)C(=O)O1 | inactive
O=C(N/N=C/[C@H](O)[C@@H](O)[C@H](O)CO)c1ccccc1O | inactive
C[C@H](CO)N1C[C@H](C)[C@@H](CN(C)C)Oc2ccc(NC(=O)Cc3cn(C)c4ccccc34)cc2CC1=O | inactive
CC(C)(C)[S@@](=O)N1Cc2cc(C(=O)N3CCc4ccccc4C3)nc(-c3cccc(-c4cccnc4)c3)c2[C@H]1CCO | inactive
C[C@@H]1CCCCO[C@@H](CN(C)C(=O)CCCN(C)C)[C@H](C)CN([C@H](C)CO)C(=O)c2cc(NC(=O)Nc3cccc4ccccc34)ccc2O1 | inactive

SMILES | cytotoxicity call
C[C@@H]1CCCCO[C@@H](CN(C)Cc2ccccc2)[C@H](C)CN([C@@H](C)CO)C(=O)c2cc(NS(=O)(=O)c3ccc(F)cc3)ccc2O1 | inactive
O=C(C[C@@H]1C[C@@H]2c3cc(NC(=O)NC4CCCC4)ccc3O[C@@H]2[C@H](CO)O1)NCc1ccc(Oc2ccccc2)cc1 | inactive
C[C@H]1CN([C@@H](C)CO)C(=O)c2cccc(NS(=O)(=O)c3ccc(F)cc3)c2O[C@@H]1CN(C)Cc1ccc(Cl)c(Cl)c1 | inactive
COc1ccc(-c2cc(=O)c3c(OC)c(OC)c(OC)cc3o2)cc1OC | inactive
C[C@@H]1CCCCO[C@@H](CN(C)C(=O)CCC(F)(F)F)[C@@H](C)CN([C@@H](C)CO)C(=O)c2cc(NC(=O)Nc3ccc4c(c3)OCO4)ccc2O1 | inactive
COc1ccc(NC(=O)Nc2ccc3c(c2)C(=O)N([C@H](C)CO)C[C@H](C)[C@@H](CN(C)Cc2ccccc2)OCCCC[C@@H](C)O3)cc1 | inactive
C[C@@H]1CN([C@@H](C)CO)S(=O)(=O)c2ccc(C#Cc3ccccc3)cc2O[C@@H]1CN(C)C(=O)c1ccccn1 | inactive
O=C(Nc1ccc(C(=O)Nc2ccc(C(=O)Nc3ccc(S(=O)(=O)O)c4cc(S(=O)(=O)O)cc(S(=O)(=O)O)c34)cc2)cc1)Nc1ccc(C(=O)Nc2ccc(C(=O)Nc3ccc(S(=O)(=O)O)c4cc(S(=O)(=O)O)cc(S(=O)(=O)O)c34)cc2)cc1 | inactive
C[C@@H]1CN([C@H](C)CO)C(=O)Cc2cc(NC(=O)NC3CCCCC3)ccc2O[C@H]1CN(C)Cc1ccc(Cl)c(Cl)c1 | inactive
Nc1nc(=O)c2nc(CNc3ccc(C(=O)NC(CCC(=O)O)C(=O)O)cc3)cnc2[nH]1 (stereo not drawn) | inactive
C[C@@H]1CN([C@H](C)CO)C(=O)c2cc(NC(=O)Nc3ccc(C(F)(F)F)cc3)ccc2O[C@H]1CN(C)C(=O)Nc1ccc(F)cc1 | inactive
C[C@H](CO)N1C[C@H](C)[C@H](CN(C)C(=O)Nc2ccc(F)cc2)OCCCC[C@H](C)Oc2ccc(NC(=O)C3CCCC3)cc2C1=O | inactive
Cc1cc(C(=O)Nc2cccc3c2O[C@@H](CN(C)Cc2ccc(Oc4ccccc4)cc2)[C@@H](C)CN([C@@H](C)CO)C3=O)n(C)n1 | inactive
C[C@@H]1CN([C@H](C)CO)C(=O)c2cc(NC(=O)CCN3CCOCC3)ccc2O[C@H]1CN(C)C(=O)Nc1ccccc1 | inactive
O=C1N[C@@H](CC(=O)N2CCN(CCc3ccncc3)CC2)C(=O)Nc2ccccc21 | inactive
Cc1noc(C)c1NC(=O)N(C)C[C@H]1OCCCC[C@H](C)Oc2ccc(NS(=O)(=O)c3cccs3)cc2C(=O)N([C@H](C)CO)C[C@@H]1C | inactive
C[C@@H]1CN([C@@H](C)CO)C(=O)c2cc(NC(=O)C3CCCCC3)ccc2O[C@@H](C)CCCCO[C@@H]1CN(C)Cc1ccncc1 | inactive
O=C(N/N=C/[C@H](O)[C@@H](O)[C@@H](O)[C@H](O)C(=O)O)c1ccccc1O | active
C[C@@H]1CN([C@@H](C)CO)C(=O)Cc2cc(NC(=O)Nc3cccc4ccccc34)ccc2O[C@H]1CN(C)Cc1ccc2c(c1)OCO2 | active
COc1ccc(S(=O)(=O)Nc2ccc3c(c2)C(=O)N([C@@H](C)CO)C[C@@H](C)[C@H](CN(C)Cc2ccc(Cl)c(Cl)c2)OCCCC[C@@H](C)O3)cc1 | active
Cc1ccc(S(=O)(=O)Nc2ccc3c(c2)CC(=O)N([C@@H](C)CO)C[C@H](C)[C@@H](CN(C)S(=O)(=O)c2cccs2)O3)cc1 | inactive
COc1ccc(S(=O)(=O)N(C)C[C@@H]2Oc3c(NS(=O)(=O)c4cn(C)cn4)cccc3C(=O)N([C@H](C)CO)C[C@H]2C)cc1 | inactive

Source: the antibiotic and cytotoxicity screens of Wong et al. (2023)
